Test results from PubChem BioAssay.
Calls of active or inactive are those of the source. Unless noted, no rule for the calls is given here.

Columns and labels:
[1] = system: XIP peptide (Xip251-270) binding; assay: small-molecule binders of XIP peptide, primary screen, biochemical, small-molecule microarray, fluorescence 635/667 nm, 0.1 µg/mL protein (AID 1182); conditions: fluorescent protein binding, 635 nm, higher = more signal, called active from +8 up or from −8 down
[2] = system: XIP peptide (Xip251-270); assay: small-molecule binders of XIP peptide, primary screen, biochemical, small-molecule microarray, fluorescence 635/667 nm, 0.5 µg/mL protein (AID 1183); conditions: small-molecule microarray binding, fluorescence 635 nm; higher = more signal
[3] = Plasmodium falciparum growth inhibition, primary screen, strain 3D7, DAPI fluorescence, 100 nL (AID 1184);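 also: parasites grown inside human red blood cells in medium with human serum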; conditions: P. falciparum 3D7 growth, 3 d, higher = more signal
[4] = biological target: Homeobox protein Hox-A13 (Mus musculus) (UniProt Q62424); assay: inhibitors of HoxA13-DNA binding, primary screen, biochemical, fluorescence polarization, labeled oligonucleotide (AID 1185); conditions: 15 min, higher = more signal, called active from +8 up or from −8 down
[5] = inhibitors of hydroxyurea-induced Chk1 phosphorylation, primary screen, imaging, HeLa, phospho-Chk1 antibody, percent positive cells (AID 1186); conditions: hydroxyurea-induced phospho-Chk1 immunofluorescence imaging, higher = more signal
[6] = inhibitors of hydroxyurea-induced Chk1 phosphorylation, primary screen, imaging, HeLa, phospho-Chk1 nuclear intensity (AID 1187); conditions: hydroxyurea-induced phospho-Chk1 immunofluorescence imaging, higher = more signal

Sequence of Homeobox protein Hox-A13 (Mus musculus) (Q62424 whole entry, looked up): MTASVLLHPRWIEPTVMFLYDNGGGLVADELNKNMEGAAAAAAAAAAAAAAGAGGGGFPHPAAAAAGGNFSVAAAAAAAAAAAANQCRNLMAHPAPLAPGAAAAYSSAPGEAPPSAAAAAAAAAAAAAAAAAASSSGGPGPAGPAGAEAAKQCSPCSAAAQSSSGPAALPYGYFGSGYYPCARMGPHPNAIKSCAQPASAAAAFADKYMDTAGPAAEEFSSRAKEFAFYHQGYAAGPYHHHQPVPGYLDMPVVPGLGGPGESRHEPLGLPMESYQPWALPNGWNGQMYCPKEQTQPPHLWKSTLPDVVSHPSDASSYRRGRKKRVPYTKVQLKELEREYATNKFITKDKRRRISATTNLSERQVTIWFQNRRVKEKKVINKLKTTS

Compound	composite z-score [1]	composite z-score [2]	z-score [3]	z-score [4]	z-score [5]	z-score [6]
CCC[C@@H]1C[C@@]1(CCC)[C@@H](NC(=O)c1ccco1)c1ccc(Cl)cc1	0.0025 (inactive)	-0.835	-1.21	-0.61 (inactive)	0.348 (inactive)	0.241 (inactive)
Cc1ccc(S[C@]2(C(=O)NCC(C)C)CC(=O)N(C3CCCCC3)[C@@H]2c2ccc(CO)cc2I)cc1	1.4 (inactive)	0.254	-1.82	-3.86 (inactive)	0.263 (inactive)	0.746 (inactive)
O=C1c2ccccc2[C@](Cc2ccccc2I)(C(=O)NC2CC2)[C@H](c2ccc(CO)cc2)N1Cc1ccccc1Cl	1.33 (inactive)	-0.154	-1.03	-4.21 (inactive)	0.129 (inactive)	-0.341 (inactive)
C[C@@H]1ON(c2ccccc2)[C@H](c2ccccc2)[C@H]1C(=O)N1C(=O)OC[C@H]1Cc1ccccc1	0.0959 (inactive)	0.351	-1.96	-1.4 (inactive)	-0.673 (inactive)	-0.308 (inactive)
COc1cc2c(cc1OC)CN(C(=O)[C@@H]1[C@H]3C(=O)O[C@H](c4ccccc4)[C@H](c4ccccc4)N3[C@H](c3ccc(OCCO)cc3)[C@@]13C(=O)Nc1ccc(C#CCCO)cc13)CC2	1.17 (inactive)	0.75	-2.12	3.49 (inactive)	0.0699 (inactive)	0.595 (inactive)
CC(C)C[C@@H]1NC(=O)[C@@]23C(=O)N[C@@H](Cc4ccccc4)C2[C@H](C)[C@@]2(C)O[C@H]2C3/C=C/C/C=C\CNC(=O)[C@@H]2CCCN2C1=O (stereo partly specified)	-0.0982 (inactive)	-0.791	0.817	-6.29 (inactive)	-0.118 (inactive)	0.275 (inactive)
CCCCC=C[C@@H](NC(=O)CCc1ccccc1)c1ccccc1	0.286 (inactive)	0.518	-0.425	-0.0682 (inactive)	-0.522 (inactive)	-0.805 (inactive)
COCCOC(=O)N1C(=O)[C@@]2(c3cc(C#CCC(C(=O)OC)C(=O)OC)ccc31)[C@H](C(=O)N1CCCCCCC1)[C@H]1C(=O)O[C@H](c3ccccc3)[C@H](c3ccccc3)N1[C@@H]2c1ccc(O)cc1	0.825 (inactive)	0.729	-2.22	-0.454 (inactive)	-0.15 (inactive)	-0.367 (inactive)
O=C1OCC=C[C@H]2OC34C=CCN(CCN5CCOCC5)C(=O)[C@H]3N(CCCCCO)C(=O)[C@@H]4[C@@H]12 (stereo partly specified)	0.102 (inactive)	0.609	-0.285	-6.05 (inactive)	0.513 (inactive)	-0.209 (inactive)
COCCOC(=O)N1C(=O)[C@@]2(c3cc(C#Cc4ccc(OC)cc4)ccc31)[C@H](c1ccc(OCCO)cc1)N1[C@H](c3ccccc3)[C@H](c3ccccc3)OC(=O)[C@H]1[C@@H]2C(N)=O	1.12 (inactive)	0.758	-1.97	-0.245 (inactive)	0.105 (inactive)	0.247 (inactive)
CCOC(=O)C1=CCC(c2cccc(Cl)c2)O1 (stereo unspecified)	1.62 (inactive)	0.183	-1.25	-0.834 (inactive)	0.296 (inactive)	-0.0984 (inactive)
C=C(C(=O)CC[C@H](OC(=O)c1cccnc1)c1ccc(OCCO)cc1)C(C)C	0.538 (inactive)	0.551	-2.02	-4.81 (inactive)	0.387 (inactive)	0.05 (inactive)
O=C(O)[C@@]1(Cc2ccccc2)COC(c2ccc(OCCCO)cc2)=N1	-0.781 (inactive)	-0.486	-0.0272	-1.29 (inactive)	-0.0393 (inactive)	0.204 (inactive)
COCCOC(=O)N1C(=O)[C@@]2(c3cc(C#Cc4ccc(OC)cc4)ccc31)[C@H](C(N)=O)[C@H]1C(=O)O[C@H](c3ccccc3)[C@H](c3ccccc3)N1[C@@H]2c1ccc(OCCO)cc1	0.283 (inactive)	0.721	-2.35	-1.11 (inactive)	0.0311 (inactive)	0.239 (inactive)
O=C1C2C=CC(C(O)c3ccc(Br)cc3)N(Nc3ccccc3)C2C(=O)N1c1ccccc1 (stereo unspecified)	0.65 (inactive)	0.324	-0.18	-3.62 (inactive)	0.348 (inactive)	0.453 (inactive)
C=CC[C@@]1(C(=O)NCC(O)CO)N=C(c2ccc(OCCCO)cc2)O[C@@H]1c1ccccc1 (stereo partly specified)	2.6 (inactive)	0.691	-0.869	-4.25 (inactive)	-0.379 (inactive)	-0.244 (inactive)
O=C1O[C@H](c2ccccc2)[C@H](c2ccccc2)N2[C@H]1[C@@H](C(=O)N1CCN(c3ncccn3)CC1)[C@]1(C(=O)Nc3ccc(C#CCCO)cc31)[C@H]2c1ccc(OCCO)cc1	0.756 (inactive)	0.853	-1.9	-0.587 (inactive)	0.177 (inactive)	0.923 (inactive)
COc1ccc(C#Cc2ccc3c(c2)[C@]2(C(=O)N3)[C@H](C(=O)O)[C@H]3C(=O)O[C@H](c4ccccc4)[C@H](c4ccccc4)N3[C@@H]2c2ccc(OCCO)cc2)cc1	2.6 (inactive)	0.701	-1.78	-5.22 (inactive)	0.573 (inactive)	0.862 (inactive)
COCCOC(=O)N1C(=O)[C@@]2(c3cc(C#Cc4ccc(OC)cc4)ccc31)[C@H](C(=O)N1CCc3cc(OC)c(OC)cc3C1)[C@H]1C(=O)O[C@H](c3ccccc3)[C@H](c3ccccc3)N1[C@@H]2c1ccc(OCCO)cc1	-0.266 (inactive)	0.688	-2.22	2.6 (inactive)	0.0413 (inactive)	0.277 (inactive)
C[N+](C)(C)CCCCCCNC(=O)[C@@H]1C[C@@H]2C(=O)NCC(=O)N2[C@@H]1c1cccc(OCCO)c1	0.525 (inactive)	0.421	-0.848	-4.4 (inactive)	-0.177 (inactive)	-0.261 (inactive)
C[N+](C)(C)CCCC[C@@H]1NC(=O)[C@@H]2C[C@H](C(=O)NCCCCCNC(=O)CS)[C@H](c3cccc(OCCO)c3)N2C1=O	0.17 (inactive)	-0.0808	0.0793	-3.31 (inactive)	-0.209 (inactive)	-0.123 (inactive)
COC(=O)[C@@]1(Cc2ccc(OC)cc2)[C@H]2c3cc(C(=O)N4CCCC4)n(CCF)c3C[C@H]2CN1C(=O)c1ccccc1	1.24 (inactive)	0.388	-1.8	-5.44 (inactive)	0.128 (inactive)	-0.0625 (inactive)
Cc1cc(C)c(C(O)C2C=CC3C(=O)N(c4ccccc4)C(=O)C3N2Nc2ccccc2)c(C)c1 (stereo unspecified)	0.733 (inactive)	0.79	-0.0689	-3.33 (inactive)	0.826 (inactive)	0.41 (inactive)
CN(C)CCCCNC(=O)[C@H]1C[C@H]2C(=O)N[C@@H](CCCC[N+](C)(C)C)C(=O)N2[C@H]1c1cccc(OCCO)c1	1.42 (inactive)	0.689	-0.0344	-3.83 (inactive)	-0.0589 (inactive)	-0.216 (inactive)
COCCOC(=O)N1C(=O)[C@@]2(c3cc(C#CC4(O)CCCCCC4)ccc31)[C@H](C(=O)N1CCc3cc(OC)c(OC)cc3C1)[C@H]1C(=O)O[C@H](c3ccccc3)[C@H](c3ccccc3)N1[C@@H]2c1ccccc1OCCO	-0.0915 (inactive)	0.771	-1.99	0.772 (inactive)	0.286 (inactive)	1.13 (inactive)
C=CCC(OC(C)=O)[C@@H]1[C@@H](N(Cc2cc3ccccc3o2)C(=O)Cc2ccc(OC)cc2)c2cc(OCCCO)ccc2N1C(=O)c1ccc(-c2ccccc2)cc1 (stereo partly specified)	-0.341 (inactive)	-0.236	-2.84	-1.11 (inactive)	0.298 (inactive)	0.549 (inactive)
